# JMJD2A Tudor – blocks the human JMJD2A Tudor domain; Potency, µM (highest dose often 114 µM), without a hit: at the top dose activity change, negative = inhibition, most hits filed as inhibitors; AlphaScreen JMJD2A-Tudor / H3K4me3 peptide binding; 390,000 compounds, 4.4% hits; O75164; AID 504339; also: % is scaled to controls: 0 for no effect and ±100 for the full control effect; nearly all actives have a fitted effect of over 50% in size
# G9a block – blocks human histone lysine methyltransferase G9a. Q96KQ7. G9a H3K9 monomethylation, AlphaScreen, 2 h. Potency, µM (doses to about 102 µM), inactives show at the highest dose activity, negative = inhibition, hits mostly inhibitors. 350,000 compounds, 8.8% hits. AID 504332; also: % is scaled to controls: 0 for no effect and ±100 for the full control effect; nearly all actives have a fitted effect of over 75% in size
#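 G9a (20 nM) was preincubated 15 min with compound, then reacted 2 h at room temperature with 500 nM biotin-H3K9 peptide and 20 µM SAM. Monomethyl-H3K9 detected by AlphaScreen using anti-H3K9me1 antibody.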
# PLK1 PBD block – blocks phosphopeptide binding to human PLK1 polo-box domain | P53350 | Plk1 PBD binding of FITC phosphopeptide, fluorescence polarization | Potency, µM, for the others: max response, negative = inhibition, usual class: inhibitors | 360,000 compounds, 2.8% hits | AID 720504; also: series mostly up to about 57 µM; % is scaled to controls: 0 for no effect and ±100 for the full control effect; nearly all actives have a fitted effect of over 65% in size
# Target sequence (P53350 whole entry, looked up, the tested form may be a part): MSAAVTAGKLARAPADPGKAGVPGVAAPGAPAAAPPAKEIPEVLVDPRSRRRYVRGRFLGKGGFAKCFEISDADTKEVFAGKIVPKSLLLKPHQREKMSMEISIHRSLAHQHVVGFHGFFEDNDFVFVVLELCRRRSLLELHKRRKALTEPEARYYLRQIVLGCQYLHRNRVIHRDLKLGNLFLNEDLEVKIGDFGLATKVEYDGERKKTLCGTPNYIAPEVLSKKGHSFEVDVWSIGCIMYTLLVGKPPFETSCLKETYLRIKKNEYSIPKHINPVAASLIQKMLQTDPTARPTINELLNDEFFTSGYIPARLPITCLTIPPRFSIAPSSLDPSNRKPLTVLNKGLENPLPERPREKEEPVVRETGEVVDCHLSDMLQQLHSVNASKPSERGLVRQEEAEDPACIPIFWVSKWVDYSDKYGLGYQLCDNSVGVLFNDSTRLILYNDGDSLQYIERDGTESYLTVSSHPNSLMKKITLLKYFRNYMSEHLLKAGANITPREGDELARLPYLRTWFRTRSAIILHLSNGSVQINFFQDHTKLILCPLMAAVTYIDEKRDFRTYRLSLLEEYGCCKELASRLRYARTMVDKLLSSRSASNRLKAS
# VDR inhibitor – inhibitors of human vitamin D receptor; Potency, µM, for inactives: max response, negative = inhibition, most hits filed as inhibitors; 400,000 compounds, 0.93% hits; VDR-SRC2-3 peptide fluorescence polarization, 2 h; also: % is scaled to controls: 0 for no effect and ±100 for the full control effect
#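 VDR–SRC2-3 interaction, FP format. Cmpds 23 nl via pintool, brief spin, 2 h ambient incubation.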
# HP1b chromo inh – inhibitors of HP1-beta chromodomain binding to methylated histone tails; P83916; AlphaScreen HP1-beta / biotin-H3K9me3 peptide binding; Potency, µM (top dose mostly 114 µM), inactives show at the top dose activity change, negative = inhibition, usual class: inhibitors; 390,000 compounds, 0.56% hits; AID 540317; also: nearly all actives have a fitted effect of over 70% in size
#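 AlphaScreen: HP1-beta (50 nM) preformed 30 min with biotin-H3(1-18)K9me3 peptide (50 nM) in PBS pH 7.4, 0.01% Tween-20. Compound added for 30 min at RT, then streptavidin donor/nickel chelate acceptor beads (10 ug/mL) for 30 min.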
# BAZ2B block – blocks human BAZ2B; Q9UIF8; AlphaScreen BAZ2B-H3K14Ac peptide displacement; Potency, µM (top dose mostly 114 µM), inactives show at the highest dose activity change, negative = inhibition, usual class: inhibitors; 360,000 compounds, 4.4% hits; AID 504333; also: % is scaled to controls: 0 for no effect and ±100 for the full control effect; nearly all actives have a fitted effect of over 60% in size
#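 AlphaScreen displacement of biotin-H3(5-23)K14Ac peptide (50 nM final) from BAZ2B (50 nM final) in PBS pH 7.4, 0.01% Tween-20; complex preformed 30 min RT, then compounds (top 110 uM) 30 min RT, beads 20 min dark.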
# * marks the source's active call; other numbers are inactive results; u = inconclusive; x = no result shown; ! = not confirmed by another sample; [ ] = another dose, or the depositor's remark. The list is not random: actives were taken first. Their share in the collection is about 11%. Calls follow the shape of the dose curve; as a rule, active = well fitted curve in the direction sought with a large enough effect; inconclusive = small, poorly fitted or top-dose-only effect, or another doubt; inactive = no such curve, though single readings can be large; an effect the other way counts as inactive or inconclusive. Potency is read from the fitted curve at half-maximal effect.
SMILES,JMJD2A Tudor,G9a block,PLK1 PBD block,VDR inhibitor,HP1b chromo inh,BAZ2B block
Cc1ccc(C)c(NC(=O)N2CCN(c3nnc(C)c4c(C)n(-c5ccccc5)nc34)CC2)c1,-4.7%,2.6%[59 µM],x,8.0%,37.5%,-8.4%
O=C1OCCC1Sc1nnc2c(n1)[nH]c1ccccc12 (stereo unspecified),-10.2%,x,x,1.1%,19.6%,x
COc1ccc(N2CCN(CC(O)COc3cc(C)ccc3C)CC2)cc1 (stereo unspecified),-33.5%,8.91µM*,0.0%,8.8%,19.6%,u
c1ccc2c(c1)oc1c(NCC3CCCO3)ncnc12 (stereo unspecified),-10.8%,x,-4.2%,9.9%,31.0%,-35.2%
CCCC1CC(C)(C(=O)CSc2n[nH]c(-c3ccccc3)n2)OC1=O (stereo unspecified),35.5µM*,31.6µM*,-13.4%,0.3%,-9.5%,u
CCn1c(SCC(=O)Nc2oc(-c3ccccc3)c(-c3ccccc3)c2C#N)nnc1-c1ccco1,u,u,-20.0%,5.9%,-11.6%,-35.7%
CSc1ccc(CN2CCSCC2)cc1,12.6µM*,12.6µM*,8.0%,-11.3%,u,79.4µM*
COc1ccc(N2C(=O)CC(N(Cc3ccco3)C(=O)CCC(=O)O)C2=O)cc1 (stereo unspecified),5.1%,x,-4.4%,-8.5%,38.2%,-11.5%
CC(C)[C@H](NC(=O)OCc1ccccc1)C(=O)OCC(=O)N1CCN(c2ccccc2)CC1,-16.6%,u,-3.3%,-21.8%,18.2%,2.2%
CCc1ccc(CN2CCSCC2)cc1,2.24µM*,x,-12.2%,-14.7%,u,u
Cc1cccc(OCC(=O)N(Cc2ccc(N(C)C)cc2)Cc2ccco2)c1C,22.4µM*,14.1µM*,x,21.0%,u,10µM*
Cc1c(C)n(CC(O)CN(CCO)CCO)c2ccccc12 (stereo unspecified),u,-12.2%[59 µM],0.0%,3.5%,0.7%,-32.2%
COc1ccc(N2CCN(C(=O)CSc3ncccc3-c3nc4ccccc4[nH]3)CC2)cc1,u,25.1µM*,-16.2%,23.8%,-14.6%,u
O=C(CCC1CCCC1)N1CCC(N2CCCCCC2)CC1,3.98µM*,u,-2.8%,-5.9%,u,56.2µM*
Cc1cc(S(=O)(=O)Nc2nc(CN3CCOCC3)nc3sc4c(c23)CCC4)cc(C)c1C,-35.2%,44.7µM*,u,-28.2%,-3.6%,u
COc1ccc(CCn2nnnc2C2(c3ccc(C)cc3)CC2)cc1,x,-5.0%[59 µM],x,-26.3%,x,x
COCCNC(=O)c1ccc(C2SCC(=O)N2CCc2ccccc2)cc1 (stereo unspecified),-18.3%,18.4%[59 µM],4.0%,0.0%,23.1%,2.6%
Cc1cc(C)nc(NN2C(=O)/C(=C/c3ccccc3)SC2=S)n1,-10.9%,39.8µM*,-26.7%,100.9%,0.6%,-8.3%
CCOc1ccc(NC(=O)CC2C(=O)OCCN2CC)cc1 (stereo unspecified),-14.6%,2.24µM*,x,-15.8%,0.5%,u
COc1cc(/C=N/NC(=O)c2ccc(-n3cccc3)cc2)ccc1O,u,79.4µM*,-11.6%,-8.3%,-33.8%,u
CSc1nccc(-c2nn(-c3ccc(C)cc3)ccc2=O)n1,56.2µM*,8.6%,u,-16.5%,-6.1%,25.1µM*
Cc1ccccc1CN1C[C@@H]2C[C@@H](c3cnc(N4CCOCC4)s3)N3CCC[C@@]23C1=O,-20.0%,35.5µM*,-12.1%,-0.3%,13.3%,-29.1%
C=CCn1c(O)c(CN2CCOCC2)c(C)c(C#N)c1=O,-13.7%,50.1µM*,-10.7%,1.8%,20.6%,-38.6%
CSC1=N/C(=C\c2ccccc2F)C(=O)S1,-19.2%,44.7µM*,-7.5%,-8.6%,21.6%,-10.9%
O=S(=O)(Cc1ccccc1)N1CCC(N2CCN(c3ccccc3)CC2)CC1,-21.4%,u,-19.7%,-12.4%,0.3%,3.2%
SMILES,JMJD2A Tudor,G9a block,PLK1 PBD block,VDR inhibitor,HP1b chromo inh,BAZ2B block
Cc1cccc(C(=O)Nc2cccc(OCc3cc(=O)n4cccc(C)c4n3)c2)c1,-14.9%,-9.4%[59 µM],x,25.4%,13.7%[57 µM],-4.4%
Cc1ccccc1Nc1nnc(SCC(=O)N(C)C2CCS(=O)(=O)C2)s1 (stereo unspecified),2.1%,31.6µM*,-1.9%,-5.0%,25.4%,-1.5%
COc1ccc(Cl)cc1S(=O)(=O)Nc1cccc(-c2ccc(N3CCCC3)nn2)c1,-24.3%,3.4%[59 µM],x,6.8%,17.4%[57 µM],1.9%
COc1ccc(C(=O)N2CCC(c3nc4ccccc4s3)CC2)cc1Cl,-2.6%,-3.7%[59 µM],x,8.7%,46.6%,-13.5%
O=C(Nc1ccc(F)c(Cl)c1)C1CCN(S(=O)(=O)c2ccc3[nH]c(=O)ccc3c2)CC1,-1.0%,1.3%[59 µM],x,12.4%,24.0%[57 µM],4.7%
CCOC(=O)C1=CCN(S(=O)(=O)c2ccc(C)cc2)[C@H]1c1ccccc1Cl,x,x,-0.1%,x,x,x
COc1cc(/C=C/C(=O)O)cc(S(=O)(=O)N2CCCc3ccccc32)c1OC,-8.8%[11.4 µM],u,26.7µM*,u,-15.2%,-18.8%
Cc1cccc(NC(=O)C(C)SCc2nc3sc4c(c3c(=O)[nH]2)CCCC4)n1 (stereo unspecified),-19.3%,56.2µM*,-22.2%,7.6%,30.3%,1.1%
CCOC(=O)c1cc2c(=O)n3ccccc3nc2n(Cc2ccco2)c1=NC(=O)c1cccc(OC)c1,-7.2%,-24.0%,-6.9%,0.6%,13.2%,-15.0%
O=C(CNc1cc(S(=O)(=O)N2CCOCC2)ccc1NCC1CCCO1)Nc1ccccc1F (stereo unspecified),-11.0%,14.0%,-0.1%,-3.3%,19.3%,-19.7%
CCCOc1cccc(C2/C(=C(/O)c3ccncc3)C(=O)C(=O)N2CCCN(C)C)c1 (stereo unspecified),x,-37.7%[12.7 µM],x,x,x,-23.0%
Cn1nccc1C(=O)NC(=S)Nc1cc(Cl)cc(Cl)c1,22.4µM*,u,u,-28.5%,-6.5%,-16.1%
O=C(OC(C(=O)NC1CCCCC1)c1ccc(C(F)(F)F)cc1)c1ccco1 (stereo unspecified),-6.8%,-1.8%,0.1%,-28.9%,19.9%,-3.8%
C=C1C(=O)O[C@@H]2[C@H]3O[C@]3(C)CC/C=C(\C)CC[C@@H]12,-4.3%,7.94µM*,-1.2%,22.4µM*!,55.3%,x
COc1ccc(C(=O)c2ccc(CC#N)s2)cc1,79.4µM*,u,0.7%,2.3%,-11.1%,u
O=C(O)c1cc(-c2ccc(/C=N/N3C(=O)C4C5C=CC(CC5)C4C3=O)o2)ccc1Cl (stereo unspecified),-0.3%,-35.9%,-4.8%,-6.1%,22.1%,-15.0%
COc1ccc2[nH]c3c(c2c1)CCN1C(=O)N([C@@H](C)C(=O)NCCc2ccc(F)cc2)C(=O)[C@]31C,u,50.1µM*,-0.9%,-21.1%,-8.1%,u
CC(=O)c1ccc(-n2c(-c3cc(-c4ccco4)[nH]n3)n[nH]c2=S)cc1,u,u,-25.0%,u,-10.6%,u
CCOC(=O)c1cccc(OCC(O)CNCCOc2ccccc2F)c1 (stereo unspecified),17.8µM*,50.1µM*,-10.8%,1.9%,70.8µM*,u

# Source: PubChem
